The text below walks through data of PubChem BioAssay.

Assay [1] in a line: blockers of polyQ-driven CASP3 activation – cell-based (AID 1583). As to conditions: polyglutamine-induced caspase-3 activation, cell assay; stronger effect = higher value;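 tested at 10 µM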.
A short description of assay [2]: restoration of touch response, mutant HTT neurons – whole organism, C. elegans mechanosensory neurons, N-terminal huntingtin (AID 1599). As to conditions: C. elegans polyQ-huntingtin mechanosensory neurons, stronger effect = higher value.
Assay [3] can be described thus: glutamate transport activators, MN-1 cells, MN-1 cell line (AID 1612).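 Further: tested at 1 µM final; 0% = mean of DMSO vehicle wells on each plate; positive means more glutamate uptake than control and negative means less.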 To be noted: MN-1 motor neuron cells, stronger effect = higher value.
A short description of assay [4]: 75Q-TubH aggregate inhibition, S. cerevisiae, yeast (AID 1616). As to conditions: S. cerevisiae 75Q-TubH polyglutamine aggregation suppression; stronger effect = higher value.
Assay [5] is described as follows: GFP-Q80 aggregate reduction, neuronal-like cells, cell-based, NGF-treated PC12, GFPQ80 (AID 1614).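 Further: lower means fewer inclusions and 0 means no inclusions at all.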 As to conditions: PC12 NGF-treated GFP-polyQ80 inclusion reduction.
In assay [6] the target is ATP-dependent translocase ABCB1 (Homo sapiens) (UniProt P08183). Briefly: P-glycoprotein substrate transport blockade – cell-based (AID 377; in the data active means fluorescence slope change above about 50%). As to conditions: MDR1-expressing cells, fluorescent substrate accumulation slope; stronger effect = higher value; concentration not given here.
Assay [7] is described as follows: compounds altering viability of human ES cells (AID 493140).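 Further: cells exposed to compounds for four days before counting.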 As to conditions: human embryonic stem cell survival screen; stronger effect = higher value.
Assay [8] can be described thus: compounds altering circadian rhythm period length – cell-based, LOPAC library, luminescence reporter (AID 2774).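 Further: values are relative to mean of DMSO wells on each plate.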 As to conditions: circadian reporter cells, at 7 µM, actives lie on both sides.
Assay [9] has as its system Hepatitis C virus NS3 helicase. In words: blockers of NS3h binding to ssDNA – biochemical, fluorescence polarization, LOPAC1280 library, primary screen (AID 687035; in the data active means inhibition above about 37%). As to conditions: Purified HCV NS3 helicase, Cy5-dT15 ssDNA binding fluorescence polarization; stronger effect = higher value; concentration not given here.
Assay [10] is described as follows: compounds altering Cy5-DNA-NS3h complex signal – biochemical, LOPAC1280, artefact control for HCV NS3 helicase inhibitor project (AID 687037). To be noted: Cy5-DNA-NS3h complex fluorescence interference counterscreen.
Assay [11] has as its system Aerobactin synthetase IucA (Klebsiella pneumoniae, hypervirulent). Briefly: biochemical IucA inhibition screen of LOPAC library by absorbance (AID 1346212).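 Further: 100% = no compound wells and 0% = no enzyme wells.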 To be noted: IucA enzyme assay, absorbance (OD) readout; stronger effect = lower value;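 tested at 8 µM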.
Assay [12] is described as follows: blockers of cellular phospholipid synthesis – cell-based, LOPAC library, screen 4, primary screen (AID 1347384). To be noted: animal cells, phospholipid biosynthesis inhibition screen; at 10 µM.

SMILES strings stand for the structures. Records with an inconclusive call do not appear. For some of these results: Potency and affinity values are given separately. The source made the active and inactive calls. Unless noted, how the calls were made is not given here.

Chain of ATP-dependent translocase ABCB1 (Homo sapiens) (P08183 whole entry, looked up): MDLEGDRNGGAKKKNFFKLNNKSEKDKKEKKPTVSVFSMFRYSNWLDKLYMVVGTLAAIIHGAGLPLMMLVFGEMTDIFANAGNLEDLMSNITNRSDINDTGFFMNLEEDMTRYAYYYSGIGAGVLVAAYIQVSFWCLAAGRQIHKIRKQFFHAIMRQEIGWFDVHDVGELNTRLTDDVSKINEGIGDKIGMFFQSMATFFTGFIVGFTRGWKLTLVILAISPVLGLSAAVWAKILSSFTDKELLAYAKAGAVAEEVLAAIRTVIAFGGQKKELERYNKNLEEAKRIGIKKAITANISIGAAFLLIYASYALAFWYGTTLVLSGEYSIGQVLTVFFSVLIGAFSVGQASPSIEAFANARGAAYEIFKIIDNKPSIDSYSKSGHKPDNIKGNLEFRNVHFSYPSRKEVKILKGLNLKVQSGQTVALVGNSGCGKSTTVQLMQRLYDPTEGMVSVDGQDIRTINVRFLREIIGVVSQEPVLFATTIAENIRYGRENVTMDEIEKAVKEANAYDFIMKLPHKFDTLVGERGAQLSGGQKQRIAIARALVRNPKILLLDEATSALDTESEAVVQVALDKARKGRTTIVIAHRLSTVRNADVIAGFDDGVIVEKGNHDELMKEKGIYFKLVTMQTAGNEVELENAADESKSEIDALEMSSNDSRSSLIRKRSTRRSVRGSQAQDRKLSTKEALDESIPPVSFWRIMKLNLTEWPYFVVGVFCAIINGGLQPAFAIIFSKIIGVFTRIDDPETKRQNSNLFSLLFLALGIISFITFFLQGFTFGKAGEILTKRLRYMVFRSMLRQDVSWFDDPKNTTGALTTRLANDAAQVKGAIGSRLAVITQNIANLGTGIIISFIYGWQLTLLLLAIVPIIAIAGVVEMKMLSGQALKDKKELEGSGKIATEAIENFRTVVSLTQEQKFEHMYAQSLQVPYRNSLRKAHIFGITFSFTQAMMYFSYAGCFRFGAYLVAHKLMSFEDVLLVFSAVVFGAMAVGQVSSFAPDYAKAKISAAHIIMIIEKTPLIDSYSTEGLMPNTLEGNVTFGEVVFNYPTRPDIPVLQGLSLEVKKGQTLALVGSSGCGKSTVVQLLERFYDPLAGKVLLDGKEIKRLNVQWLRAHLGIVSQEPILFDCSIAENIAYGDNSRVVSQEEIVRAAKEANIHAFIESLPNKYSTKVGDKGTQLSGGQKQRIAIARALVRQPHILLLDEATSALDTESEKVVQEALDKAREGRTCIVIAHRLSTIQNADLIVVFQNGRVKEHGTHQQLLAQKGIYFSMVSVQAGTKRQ

As to `c1ccc2c(c1)sc1ccccc12`, the inhibition (commonly the relative decrease from the control value, in per cent) in assay [1] is 11%. In assay [2], this molecule had a rescue above control of 18.8. Further, in assay [3], the glutamate uptake change is -0.7%. Also, in [4], the aggregation suppression score was 0.0947.

Regarding `CCCCCCCCCCCCCCCC[N+](C)(C)C`, the inhibition in assay [1] amounted to 66.5%. The same molecule had a rescue above control in [2] of 0. In assay [3], the glutamate uptake change is -41.1%. The aggregation suppression score in assay [4] is -0.0208.

For the molecule `Cc1cc(O)ccc1Cl`, the inhibition in [1] was found to be 17.2%. The same molecule yielded a rescue above control in assay [2] of 2.39. For the same molecule, the glutamate uptake change in [3] is -10.2%. Also, in assay [5], the inclusion score was determined as 2. In assay [4], this molecule came in with an aggregation suppression score of 0.639.

In turn, `CC(=O)[O][Hg][c]1ccccc1` displayed a rescue above control in [2] of 0. Besides, the glutamate uptake change in [3] is -17.8%. Besides, the aggregation suppression score in assay [4] was -0.131.

For `Clc1ccc(CSC(Cn2ccnc2)c2ccc(Cl)cc2Cl)cc1` (stereo unspecified), the fluorescence slope change in assay [6] was 21.9% (inactive). The inhibition in assay [1] was 16.4%. For the same molecule, the rescue above control in assay [2] came to 23. For the same molecule, in assay [3], the glutamate uptake change was determined as 6.86%. In assay [4], this molecule displayed an aggregation suppression score of 0.000314. Further, the survival in assay [7] was 7.67 (inactive).

With `Oc1ccc(Cl)cc1`, the inhibition in [1] is -57%. Moreover, the rescue above control in assay [2] stood at 0.9. Also, in assay [3], the glutamate uptake change amounted to 4.5%. This molecule displayed an inclusion score in assay [5] of 2. The molecule further returned an aggregation suppression score in assay [4] of 0.223.

Regarding `CC[n+]1c(-c2ccccc2)c2cc(N)ccc2c2ccc(N)cc21`, in assay [1], the inhibition is 24.8%. In assay [2], this molecule displayed a rescue above control of 0. In assay [3], the glutamate uptake change was determined as 5.78%. Moreover, the aggregation suppression score in [4] stood at 0.0827.

Regarding `C=C(C)[C@H]1CN[C@H](C(=O)O)[C@H]1CC(=O)O`, in assay [8], the period change is 0.025 h (inactive). Moreover, the inhibition in assay [9] is -3% (inactive). For the same molecule, the fluorescence ratio (interference) in assay [10] was 1 (inactive). The remaining activity (as a rule, the signal under treatment as a percentage of the control signal) in assay [11] is 119% (inactive). The molecule was called inactive in assay [12].

For the molecule `C[C@H]1C(=O)O[C@@H]2CCN3CC=C(COC(=O)[C@](C)(O)[C@]1(C)O)[C@H]23`, the fluorescence slope change in [6] was 24.9% (inactive). Besides, the inhibition in assay [1] was found to be 11.2%. Further, the rescue above control in assay [2] was 10.3. The glutamate uptake change in assay [3] was 4%. The molecule also came in with an inclusion score in [5] of 2. Further, the aggregation suppression score in [4] came to 1.12. The survival in assay [7] is 1.5 (inactive).

`COc1c2c(cc3c1OCO3)CCN(C)C2`: the fluorescence slope change in assay [6] is 4% (inactive). In addition, the survival in [7] was 4.08 (inactive).

Take `O=c1oc2ccccc2c(O)c1Cc1c(O)c2ccccc2oc1=O`: the fluorescence slope change in assay [6] is -7.2% (inactive). Moreover, the inhibition in [1] worked out at 3.41%. The glutamate uptake change in assay [3] is -38%. Further, the inclusion score in assay [5] stood at 1. The molecule further came in with an aggregation suppression score in assay [4] of 1.26. The survival in assay [7] was 4.42 (inactive).

As to `N[C@@H]1C[C@H]1c1ccccc1`, in assay [7], the survival was 34.7 (inactive). In assay [11], the remaining activity is 95.5% (inactive).

Turning to `Cc1cccc(C)c1NC1=NCCCS1`, the fluorescence slope change in assay [6] is 18% (inactive). The results for the inhibition in [1] and in assay [9] were -1.23% and -2% (inactive), respectively. Further, the rescue above control in assay [2] is -0.14. Besides, the glutamate uptake change in assay [3] was -9.68%. In [5], this molecule yielded an inclusion score of 2. The aggregation suppression score in assay [4] worked out at 1.27. Also, the period change in assay [8] was -0.19 h (inactive). For the same molecule, in assay [7], the survival is 6.75 (inactive). Further, the fluorescence ratio (interference) in [10] was 1 (inactive). Further, in assay [11], the remaining activity is 121% (inactive). In addition, the molecule was called inactive in assay [12].

Take `NCC(CC(=O)O)c1ccc(Cl)cc1` (stereo unspecified): in assay [6], the fluorescence slope change was 76.7% (active). Besides, the inhibition was -4.56% in assay [1] and -1% (inactive) in assay [9]. Moreover, the rescue above control in assay [2] was found to be 5.24. Besides, in [3], the glutamate uptake change was -15.4%. In addition, the inclusion score in assay [5] was 2. Also, the aggregation suppression score in assay [4] turned out to be 1.13. For the same molecule, the period change in [8] is 0.145 h (inactive). Moreover, in [7], the survival was 9.17 (inactive). For the same molecule, the fluorescence ratio (interference) in [10] was 0.9 (inactive). Besides, in assay [12], the call was inactive.
